From PubChem BioAssay AID463173 (ICCB-Longwood Screening Facility, Harvard Medical School, 2010)
The whole screen tested about 52,000 compounds, of which about 4,300 (8.3%) were called active. The full list was thinned out, with actives kept by preference. A number with no mark means an inactive call. Cut-off read from the data, not from the text of the source: active = survival mostly below about 52% (no sharp cut-off); inactive = mostly above about 56%.

What follows are compounds tested on DeltatarO mutant (assay: growth inhibition of S. aureus wild type versus tarO mutant, primary screen, teichoic acid synthesis inhibitors, RN4220, OD600 (AID 463173)). Conditions: OD600, 18 h, stronger effect = lower value, screened at 18.75 µg/mL (by protocol).

Structure (SMILES) | survival
Cc1noc(-c2ccccc2OCC(=O)Nc2cccc([N+](=O)[O-])c2)n1 | 60%
CCc1ccccc1-n1nnc(-c2nc(-c3ccccc3F)no2)c1C | 102%
CCc1nc(-c2cc(S(=O)(=O)N3CCN(c4ccccc4)CC3)ccc2OC)no1 | 51%
Cc1cc(NCCN(C)C)n2nc(C)c(-c3ccccc3)c2n1 | 93%
CC(C)Cn1cc(NC(=O)N2CCN(c3ccc(F)cc3)CC2)c2ccccc2c1=O | 99%
COC(=O)c1ccc(Cn2nnc3sc4c(c3c2=O)CCC(C)C4)cc1 (stereo not given) | 79%
COc1cc(-c2cc3n(C)c(C)c(CCC(=O)NCc4ccccc4)c(=O)n3n2)cc(OC)c1OC | 92%
CCOC(=O)Cc1c(C(=O)OCC)nnc2c(-c3ccccc3)c(C)nn12 | 75%
Cc1cccc(N(CC(=O)NCc2ccccc2)S(C)(=O)=O)c1C | 70%
COc1ccc(S(=O)(=O)CCc2nc3ccccc3n2CC(=O)O)cc1 | 113%
Cc1ccc2nc(-c3c[nH]c4ccccc34)c(Nc3ccccc3)n2c1 | 78%
Cc1cccc(NS(=O)(=O)c2ccc3[nH]c(=O)[nH]c3c2)c1C | 78%
Cc1cccc(C)c1OCCCn1c(CCNC(=O)C2CCCCC2)nc2ccccc21 | 1% (active)
CC(C)C(=O)NS(=O)(=O)c1ccc(NC(=O)c2ccco2)cc1 | 90%
CCc1ccc(NC(=O)c2cc(S(=O)(=O)N3CCCCCC3)ccc2F)cc1 | 99%
COC(=O)C(C)(C)Sc1nnc2c(n1)[nH]c1c(C)cc(C)cc12 | 55%
O=C(NC1CCCCCC1)C1CCN(C(=O)N2CCOc3ccc(Cl)cc32)CC1 | 46% (active)
O=C(Cn1cc(C(=O)C(F)(F)F)c2ccccc21)N1CCCCCC1 | 56%
COc1cc2ccccc2cc1C(=O)Nc1cccc(-c2nc3cc(C)ccc3o2)c1C | 55%
O=C(Cn1c(=O)n(Cc2ccco2)c(=O)c2oc3ccccc3c21)Nc1ccc(F)c(Cl)c1 | 44% (active)
CCC(CC)C(=O)OCc1cc(=O)n2nc(C3CC3)sc2n1 | 62%
COc1ccc2nc(NC(=O)c3nc(SC(C)C)ncc3Cl)sc2c1 | 93%
CCc1ccc2oc(-c3cc(NC(=O)c4cccnc4)cc(C)c3O)nc2c1 | 65%
C=CCc1ccccc1OCCSc1nc(-c2ccccc2F)nc2cc(=O)[nH]n12 | 99%

Structure (SMILES) | survival
O=C(CCSCc1ccc(Cl)cc1)N1CCN(c2ccccc2F)CC1 | 77%
COc1cc2ccccc2cc1C(=O)Nc1ccc2oc(-c3ccccc3)nc2c1 | 8% (active)
COc1ccc2c(c1)c(=O)c(C(=O)c1ccc(F)cc1)cn2CC(=O)Nc1ccc2c(c1)OCCO2 | 65%
CCOC(=O)c1cc2c(=O)n3ccccc3nc2n(CCOC)c1=NC(=O)c1c(-c2ccccc2Cl)noc1C | 180%
COc1ccc(CC(=O)Nc2ccc(-c3nc4ccccc4s3)c(C)c2)cc1 | 69%
Cc1ccc(NC(=O)CCc2nc3cccnc3n2-c2ccccc2)cc1 | 80%
COc1cccc(NS(=O)(=O)c2ccc3[nH]cc(C(=O)N(C)C4CCCCC4)c(=O)c3c2)c1 | 98%
COc1ccc(OCC2c3cc(OC)c(OC)cc3CCN2C(=O)c2c(F)cccc2F)cc1 (stereo not given) | 112%
CCN(CC)C(=O)CSc1nc(-c2ccc(C)cc2)nc2c1Cc1c(CO)cnc(C)c1O2 | 39% (active)
Cc1ccc(C)c(OCCn2cc(C(=O)c3ccco3)c3ccccc32)c1 | 104%
CCCOC(=O)c1c(NC(=O)c2nc3ncccn3n2)sc(C(=O)OCC)c1C | 68%
Cc1sc2ncn(CC(=O)N3CCN(c4ccccc4)CC3)c(=O)c2c1S(=O)(=O)N1CCN(c2ncccn2)CC1 | 126%
Cc1ccc2c(c1)C(c1ccccc1)N(C(=O)Cc1ccc(F)cc1)CC(=O)N2 (stereo not given) | 55%
O=C(NCc1ccccc1Cl)C1CCCN(c2nc3ccccc3n3cccc23)C1 (stereo not given) | 46% (active)
CC(=O)c1ccc(NC(=O)CSc2ccc3nc(-c4ccccc4)cn3n2)cc1 | 89%
CCS/C(=C(\C#N)C(N)=O)c1ccc(-c2ccccc2)[nH]1 | 59%
CC1=C(C#N)C(c2cccc(Oc3ccccc3)c2)C2=C(CCCC2=O)N1 (stereo not given) | 54%
Cc1ccc2nc(COc3cccc(NC(=O)c4ccccc4Cl)c3)cc(=O)n2c1 | 75%
COc1ccccc1CNC(=O)c1cccn1-c1nnc(N2CCCCC2)s1 | 37% (active)
Cc1ccc(Cl)cc1N1CCN(C(=O)C2CCN(S(=O)(=O)c3cn(C)cn3)CC2)CC1 | 98%
Cc1csc2nc(COC(=O)c3ccc(NC(=O)C(C)Oc4ccccc4)cc3)cc(=O)n12 (stereo not given) | 134%
CCOC(=O)Cc1c(C)nc2c(-c3ccc(Cl)cc3)c(C(F)(F)F)nn2c1C | 63%
O=C(Nc1ccc2nc(-c3ccccc3)[nH]c2c1)c1ccco1 | 1% (active)
Cc1cccc(NC(=O)CN(c2ccc(C(C)C)cc2)S(=O)(=O)c2c(C)nn(C)c2C)c1C | 42% (active)

Structure (SMILES) | survival
CCc1ccc2nc(N3CCN(C(=O)c4ccco4)CC3)sc2c1 | 86%
CN1C(=O)/C(=C/C=C2/Sc3ccccc3N2CCO)SC1=S | 108%
COc1cc(C(=O)N2CCC(c3nc4ccccc4o3)CC2)cc(OC)c1OC | 91%
COc1ccc(NC(=O)C(C)n2nc(-c3ccc(C)c(C)c3)ccc2=O)cc1OC (stereo not given) | 69%
Cc1ccc(CNCc2cccn2-c2nnc(N3CCCC3)s2)cc1 | 86%
O=C(CSc1nnc2c(n1)[nH]c1ccccc12)Nc1ccccc1 | 89%
CCCOc1ccc(-c2nc(N3CCC(C)CC3)c3ccccc3n2)cc1 | -1% (active)
O=C(CCN1N=C(c2ccccc2)CCC1=O)NCCc1ccc(Cl)cc1 | 122%
Cc1ccc(NC(=O)CSc2ncc(S(=O)(=O)c3ccc(C(C)C)cc3)c(=O)[nH]2)cc1C | 87%
COc1ccc(CCNC(=O)C2CCN(c3nc4ccccc4nc3C(F)(F)F)CC2)cc1OC | 92%
Cc1cccc(OCC(=O)Nc2ccc3nc(SCc4ccccc4)sc3c2)c1 | 112%
CCC(C(=O)Nc1cc(OC)cc(OC)c1)n1nc(-c2ccc(C)c(C)c2)ccc1=O (stereo not given) | 75%
COC(=O)c1ccc(NC(=O)CCS(=O)(=O)c2ccc(Br)s2)cc1 | 60%
O=C(Oc1cccc2cccnc12)c1ccccc1 | 2% (active)
Cc1cc(F)ccc1NC(=O)Cn1nc(N2CCN(c3ccccc3)CC2)ccc1=O | 80%
CCOC(=O)C1CCN(C(=O)Cn2nc(CC)n3c(cc4sccc43)c2=O)CC1 | 134%
O=C(Nc1ccc(S(=O)(=O)N2CCC(c3nc4ccccc4s3)CC2)cc1)c1ccccc1F | 57%
N#Cc1ccccc1NC(=O)CSC1=NCCS1 | 99%
Cc1c(Cl)cccc1-n1ncc(C(=O)NC2CCCCC2)c1C1CCN(C(=O)OC(C)(C)C)CC1 | 94%
Cc1ccccc1CS(=O)(=O)Cc1ccc(C(=O)NCCc2ccccc2)o1 | 86%
CCOc1ccc(-n2ccnc2SCC(=O)Nc2ccc3c(c2)OCO3)cc1 | 81%
COc1ccccc1Cc1nc2ccccc2nc1SCC(=O)Nc1cc(Cl)ccc1OC | 73%
Cc1cccc(C)c1OCc1nc2c3cnn(-c4ccccc4Br)c3ncn2n1 | 69%
CCOC(=O)c1cnc(-c2ccccc2)nc1Nc1ccc(C)cc1 | 90%

Structure (SMILES) | survival
Clc1cccc(-n2ncc3c(N4CCC(Cc5ccccc5)CC4)ncnc32)c1 | 83%
Cc1ccccc1NC(=O)c1cc2c(-c3ccccc3)nn(-c3ccccc3)c2s1 | 57%
O=C1NC2(CCCCC2)C(=O)N1c1ccc(Cl)cc1 | 109%
COc1cccc(NC(=O)CCSc2nc(-c3ccco3)cc(C(F)(F)F)n2)c1 | 27% (active)
CCc1cccc(-n2c(C)nc3c(cnn3-c3ccc(C)c(C)c3)c2=O)c1 | -1% (active)
COc1cc(CN(C(=O)c2ccc(C)cc2)C2CCS(=O)(=O)C2)cc(OC)c1OC (stereo not given) | 59%
Cc1cc(S(=O)(=O)N2CCCC2)ccc1-n1cnnn1 | 113%
O=C(Nc1cccc(Cl)c1)c1c(NC(=O)C(F)(F)F)sc2c1CCCC2 | -2% (active)
Cc1ccc(S(=O)(=O)c2nnn(CC(=O)Nc3ccccc3C)c2N)cc1C | 91%
Cc1ccc(Cn2c(C(C)NC(=O)c3ccccc3)nc3ccccc32)cc1 (stereo not given) | 90%
Cc1ccc(NC(=O)Nc2cn(CC(C)C)c(=O)c3ccccc23)cc1N(C)C | 78%
Cc1ccc(NC(=O)C(Cc2ccccc2)n2cccc2)cc1 (stereo not given) | 76%
Cc1nc2c3ccccc3nc(NNC(=O)CCC(=O)N3CCN(c4cccc(Cl)c4)CC3)n2n1 | 107%
CCCCC(=O)N1CCc2cc(OC)c(OC)cc2C1COc1ccc(C(=O)OCC)cc1 (stereo not given) | 70%
CC(C)c1ccc(NC(=O)Cn2cc(S(=O)(=O)Cc3cccc(Cl)c3)c3ccccc32)cc1 | 76%
CC(C)Cn1c(=O)c2ccccc2n2c(CCC(=O)NC(C)c3ccccc3)nnc12 (stereo not given) | 87%
CC(C)c1ccccc1NC(=O)c1cccs1 | 61%
CCc1c(C)sc2c1CCN(Cc1ccccc1F)C2c1ccccc1 (stereo not given) | 102%
O=C(c1cc2cc3ccc(Cl)cc3nc2o1)N1CCN(c2cccc(Cl)c2)CC1 | 46% (active)
Cc1cccc(CN2C(=O)c3ccccc3S(=O)(=O)c3ccc(C(=O)OCC4CCCO4)cc32)c1 (stereo not given) | 90%
O=C(NC(CO)C(=O)O)c1ccncc1 (stereo not given) | 94%
CCOC(=O)c1ccc(NC(=O)c2ccc(-c3cccc(Cl)c3C)o2)cc1 | 37% (active)
COc1ccccc1C(=O)NC(=O)Nc1ccc(-n2nc(C(F)(F)F)cc2C(F)(F)F)cc1 | 59%
